# Hit rate of the full screen: of about 330,000 compounds, about 560 (0.17%) were called active. This is one part of a sample in which actives are shown more often than they occur.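 The calls were made as follows: active = activation at or above 40% of the spot to cytoplasm intensity ratio, with at least 20 cells analyzed; inconclusive = wells under 20 cells, flagged as cytotoxic or low count; inactive = the rest.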
# Columns and labels:
# [1] = NTR1-driven beta-arrestin-GFP spot formation – imaging, U2OS cells, high content, primary screen (AID 493036); settings: agonist mode, measured here: cell count, cytotoxicity flag, at 20 µM;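 as to activation: 0% = DMSO without peptide and 100% = 100 nM NTR1 peptide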
# [2] = target: Neurotensin receptor type 1 (Homo sapiens) (UniProt P30989); assay: as above; settings: agonist mode, at 20 µM, stronger effect = higher value
# Chain of Neurotensin receptor type 1 (Homo sapiens) (P30989 whole entry, looked up): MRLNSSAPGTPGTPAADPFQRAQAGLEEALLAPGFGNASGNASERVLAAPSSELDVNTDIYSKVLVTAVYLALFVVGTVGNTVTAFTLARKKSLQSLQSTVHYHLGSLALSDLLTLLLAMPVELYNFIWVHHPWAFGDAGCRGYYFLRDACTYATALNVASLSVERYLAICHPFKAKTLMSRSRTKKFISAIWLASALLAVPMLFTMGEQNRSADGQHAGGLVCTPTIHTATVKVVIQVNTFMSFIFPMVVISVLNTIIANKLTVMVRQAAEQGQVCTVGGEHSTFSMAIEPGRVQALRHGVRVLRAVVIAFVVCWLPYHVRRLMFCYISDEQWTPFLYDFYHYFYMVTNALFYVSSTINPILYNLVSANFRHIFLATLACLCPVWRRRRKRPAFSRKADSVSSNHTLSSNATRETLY
SMILES,cell count [1],activation [2]
O=C1NC(=O)N(CCc2ccc(F)cc2)C(=O)/C1=C/C=C/c1ccccc1,50 cells,41.5% (active)
Cc1cccc(N2C(=O)NC(=O)/C(=C\c3cnn(-c4ccccc4)c3)C2=O)c1,57 cells,45.7% (active)
COc1ccc(C(=O)C2CN(C)CC2C(=O)c2ccc(OC)cc2)cc1 (stereo not given),41 cells,-0.1% (inactive)
COC(=O)C1=C(c2cc3ccccc3s2)C[C@@H]2CC[C@H]1N2C(=O)NCCO,97 cells,0.3% (inactive)
COc1cccc(N2C(=O)NC(=O)/C(=C\c3ccc([N+](=O)[O-])s3)C2=O)c1,25 cells,-0.6% (inactive)
O=C(O)COc1ccccc1/C=C1\C(=O)NC(=O)N(CCC2=CCCCC2)C1=O,52 cells,0% (inactive)
O=C1NC(=O)N(c2ccccc2)C(=O)/C1=C/c1ccc([N+](=O)[O-])s1,47 cells,-0.1% (inactive)
O=C1NC(=O)N(Cc2ccco2)C(=O)/C1=C\c1ccc(-c2ccc(F)cc2)o1,62 cells,23.3% (inactive)
O=C(CCCn1c(=O)[nH]c2cc(Cl)ccc2c1=O)N1CCC2(CC1)OCCO2,62 cells,1.7% (inactive)
CC1CCCCN1Cc1cccnc1 (stereo not given),41 cells,1.8% (inactive)
